An excerpt weighted towards active compounds, which were near 12% of everything screened.
Sfp PPTase inh: inhibitors of Bacillus subtilis Sfp phosphopantetheinyl transferase; Q9F4F7; Biochemical Sfp PPTase activity, qHTS; Potency, µM, hits mostly inhibitors; actives 3.5% (n = 310,000); AID 1490;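 also: the enzyme is Sfp with the accession as filed and its product quenches rhodamine fluorescence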
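After 15 min at room temperature with compound, 15 nM Sfp received 5 uM rhodamine-CoA plus 12.5 uM BHQ-2-ybbR (50 mM Hepes pH 7.6, 10 mM MgCl2). Rate came from the fluorescence difference over 30 min, ex 525/em 598 nm.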
G9a block: G9a (human) methyltransferase inhibition; AID 504332; Q96KQ7; Potency, µM (top dose mostly 102 µM), usual class: inhibitors; G9a H3K9 monomethylation, AlphaScreen, 2 h; actives 8.8% (n = 350,000); also: nearly all actives have a fitted effect of over 75% in size
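Methyltransferase reactions run at room temperature for 2 h (20 nM enzyme, 500 nM biotin-H3K9 peptide, 20 uM SAM) after a 15 min compound preincubation; product detected by AlphaScreen beads and anti-H3K9me1 antibody.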
HP1b binding inh: inhibitors of HP1-beta chromodomain binding to methylated histone tails; AlphaScreen HP1-beta / biotin-H3K9me3 peptide binding; Potency, µM (series often up to 114 µM), usual class: inhibitors; actives 0.56% (n = 390,000); also: nearly all actives have a fitted effect of over 70% in size
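Compound inhibition of the preformed complex between 50 nM HP1-beta and 50 nM biotinylated H3K9me3 peptide was read by AlphaScreen. Buffer was PBS pH 7.4 with 0.01% Tween-20. Incubations ran 30 min at room temperature, with 10 ug/mL donor/acceptor beads.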
JMJD2A Tudor: JMJD2A Tudor domain (human) inhibition | O75164 | AlphaScreen JMJD2A-Tudor / H3K4me3 peptide binding | Potency, µM (doses to about 114 µM), usual class: inhibitors | actives 4.4% (n = 390,000); also: nearly all actives have a fitted effect of over 50% in size
BAZ2B inh: inhibitors of human BAZ2B bromodomain; Q9UIF8; AlphaScreen BAZ2B-H3K14Ac peptide displacement; Potency, µM (titrated, usually from 114 µM), usual class: inhibitors; actives 4.4% (n = 360,000); AID 504333; also: nearly all actives have a fitted effect of over 60% in size
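Compounds, titrated to a top concentration of 110 uM, were incubated 30 min at room temperature with preformed BAZ2B/acetyl-K14 H3 peptide complex (50 nM each). Proximity signal was measured by AlphaScreen after 20 min with beads.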
TDP1 inh: TDP1 (human) enzyme inhibition. Q9NUW8. recombinant TDP1, AlphaScreen DNA substrate cleavage. Potency, µM (series often up to 130 µM), actives largely listed as inhibitors. actives 0.28% (n = 350,000). AID 485290; also: nearly all actives have a fitted effect of over 40% in size
Target sequence (Q9NUW8 whole entry, looked up): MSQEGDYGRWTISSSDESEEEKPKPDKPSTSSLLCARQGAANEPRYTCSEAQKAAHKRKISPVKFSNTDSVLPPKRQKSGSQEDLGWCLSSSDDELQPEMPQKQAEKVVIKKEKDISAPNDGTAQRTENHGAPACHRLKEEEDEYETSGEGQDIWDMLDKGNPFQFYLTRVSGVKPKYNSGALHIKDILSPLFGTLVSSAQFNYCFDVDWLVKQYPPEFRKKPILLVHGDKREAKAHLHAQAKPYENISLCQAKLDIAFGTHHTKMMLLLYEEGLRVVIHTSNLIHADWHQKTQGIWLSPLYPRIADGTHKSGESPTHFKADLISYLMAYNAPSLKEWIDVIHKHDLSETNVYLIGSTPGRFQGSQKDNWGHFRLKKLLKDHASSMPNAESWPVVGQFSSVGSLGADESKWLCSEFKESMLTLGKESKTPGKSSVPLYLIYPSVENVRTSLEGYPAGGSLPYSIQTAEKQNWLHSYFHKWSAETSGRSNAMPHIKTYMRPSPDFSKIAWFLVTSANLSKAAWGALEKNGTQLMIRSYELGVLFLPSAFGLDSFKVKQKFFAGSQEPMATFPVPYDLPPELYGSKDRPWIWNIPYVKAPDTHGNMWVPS
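Signal: AlphaScreen proximity between streptavidin donor and anti-FITC acceptor beads on intact substrate. Reaction: Tdp1 1 nM, substrate 15 nM final, 5 min RT after 15 min compound preincubation.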
Each line names hits and unclear results; the compound was inactive in the other large screens. Calls follow the shape of the dose curve; as a rule, active = well fitted curve in the direction sought with a large enough effect; inconclusive = small, poorly fitted or top-dose-only effect, or another doubt; inactive = no such curve, though single readings can be large; an effect the other way counts as inactive or inconclusive.

COc1ncc2nc(-c3ccccc3)c(=O)n(-c3ccccc3)c2n1	none (no result: HP1b binding inh, JMJD2A Tudor, BAZ2B inh, TDP1 inh)
O=C(NCC(c1cccs1)N1CCOCC1)c1ccccc1NS(=O)(=O)c1ccc(Cl)cc1 (centres undefined)	G9a block 71µM
O=C(c1ccc2c(c1)OCO2)N1CCc2ccccc2C1	none
CCOC(=O)c1cnc(-n2nc(C)cc2C)nc1Nc1ccc(C)cc1	G9a block inconclusive
O=C(O)c1cn(C2CC2)c2cc(N3CCN(S(=O)(=O)c4ccc5c(c4)OCCO5)CC3)c(F)cc2c1=O	JMJD2A Tudor inconclusive, BAZ2B inh 50µM
COc1cccc(CNc2ccc(F)c(Cl)c2)c1	G9a block 50µM, BAZ2B inh inconclusive
CCCCOc1ccc(C(=O)N2CCN(CCc3ccccn3)CC2)cc1	none (no result: Sfp PPTase inh)
COc1ccc(-n2cc(C(=O)OCc3ccc(F)c(F)c3)c3ccccc3c2=O)cc1	none (no result: Sfp PPTase inh)
CCOc1ccc(N=Nc2c(=O)[nH]n3c(C)cc(C)nc23)cc1	G9a block 7.1µM, HP1b binding inh inconclusive, JMJD2A Tudor inconclusive, BAZ2B inh inconclusive
COc1ccc(S(=O)(=O)N(C)C(C)CCc2ccco2)cc1 (centres undefined)	G9a block 79µM (no result: TDP1 inh)
Clc1ccc(-c2nnnn2-c2ccc(Cl)cc2)cc1	none (no result: TDP1 inh)
CCOC(=O)c1c(/N=C/c2cc(C)ccc2O)sc2c1CCN(C)C2	G9a block inconclusive, HP1b binding inh inconclusive, JMJD2A Tudor 45µM, BAZ2B inh inconclusive
COCC(=O)NNS(=O)(=O)c1ccccc1[N+](=O)[O-]	G9a block 18µM
CCOc1ccc2c(c1)n(CO)c(=S)n2CO	G9a block 2.2µM, JMJD2A Tudor 79µM
Cc1[nH]c2ccccc2c1C(=O)C(=O)NCCOc1ccccc1	none
CC(C)=NO[C@@H](C)c1cn([C@H](CO)Cc2ccccc2)nn1	none (no result: G9a block, HP1b binding inh, JMJD2A Tudor, BAZ2B inh)
COc1ccc(-c2nc3sc(CCNS(=O)(=O)c4ccccc4)c(C)n3n2)cc1	none (no result: Sfp PPTase inh)
COC(=O)c1cccc(OCC(O)Cn2cnc3cc(C)c(C)cc32)c1 (centres undefined)	Sfp PPTase inh 89µM
COc1ccc(C2CC(c3ccccc3)Oc3cc(OC)c(OC)c(OC)c32)cc1 (centres undefined)	none (no result: G9a block, BAZ2B inh)
CC(C)[C@H]1CN=C2N(C[C@H](C)NC(=O)CCC3CCCCC3)[C@H](Cc3ccc(O)cc3)CN21	Sfp PPTase inh 50µM, G9a block inconclusive, JMJD2A Tudor 79µM (no result: TDP1 inh)
C=CCNC(=O)/C(C#N)=C/c1c(N2CCN(c3ccc(OC)cc3)CC2)nc2c(C)cccn2c1=O	HP1b binding inh inconclusive, JMJD2A Tudor 25.1µM, BAZ2B inh inconclusive (no result: TDP1 inh)
O=C(c1cc(Br)c(Br)s1)N1CCOCC1	none (no result: Sfp PPTase inh, TDP1 inh)
O=C(CSc1nnc(SCc2ccccc2)s1)N/N=C/C=C/c1ccco1	Sfp PPTase inh 35µM, G9a block 13µM, HP1b binding inh 25µM, JMJD2A Tudor 40µM, BAZ2B inh 25µM
CSCC[C@@H]1NC(=O)C/C=C\[C@@H](C)COC(=O)[C@@H](C)COC1=O	none (no result: G9a block, HP1b binding inh, JMJD2A Tudor, BAZ2B inh)
CCC(C)(C)C(=O)O[C@@H]1C[C@H](C)C=C2C=C[C@H](C)[C@@H](CC[C@H]3C[C@@H](O)CC(=O)O3)[C@H]21	none (no result: HP1b binding inh, JMJD2A Tudor, BAZ2B inh)
CN(C(=O)COC(=O)CSc1ccc([N+](=O)[O-])cc1)c1ccccc1	HP1b binding inh inconclusive, JMJD2A Tudor 79µM (no result: Sfp PPTase inh)
Cc1cccc(N2CCN(c3ncnc4c3nc3n4CCCCC3)CC2C)c1 (centres undefined)	G9a block inconclusive, JMJD2A Tudor inconclusive, BAZ2B inh inconclusive (no result: Sfp PPTase inh)
COc1cc(C2C(C(=O)c3ccco3)=C(O)C(=O)N2Cc2cccnc2)cc(OC)c1OC (centres undefined)	JMJD2A Tudor 89µM (no result: G9a block)
COc1cccc(/C=C2/Sc3ccc(C(=O)NCCN4CCCCCC4)cc3NC2=O)c1	Sfp PPTase inh 44.7µM, G9a block 39.8µM, JMJD2A Tudor inconclusive, BAZ2B inh inconclusive
Nc1nc(-c2ccc([N+](=O)[O-])cc2)cs1	G9a block 50.1µM
